Measurements: PubChem BioAssay (NCATS)
Inconclusive results are not listed. The source made the active and inactive calls. Calls come from the whole dose curve; as a rule, active = well fitted inhibition curve with a large enough effect; inconclusive = small, poorly fitted or top-dose-only effect; inactive = flat fitted curve, though single readings scatter.

Assays:
Assay in all cases: Cytotoxic Profiling of Annotated Libraries Using Quantitative High-Throughput Screening (AID 1296008); note: nearly all actives have a fitted effect of over 60% in size
Conditions in all cases: Five cell lines viability, CellTiter-Glo ATP luminescence, 48-72 h; max response: hits give low values
HaCat = test system: HaCat
How it was run: (§1)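 Compounds were pin-transferred onto cells and incubated 48 or 72 hr at 37 degree Celsius, 95% humidity. CellTiter-Glo was added, plates sat 10 min at room temperature, then ATP-coupled luminescence was imaged as the viability read-out.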

KB-3-1 = test system: KB-3-1
How it was run: as §1

NIH3T3 = test system: NIH3T3
How it was run: as §1
% is set by controls: 0 for no effect and ±100 for the full control effect; potency is the fitted concentration of half-maximal effect.

CC(C)C(C(=O)N(C)C(C)C(N)=O)N(C)C(=O)C1CCCN1C(=O)/C=C/C=C/C(O)C(C)O (stereo not drawn)
inactive: max response (HaCat) -10.3% | max response (KB-3-1) 7.9% | max response (NIH3T3) 2.29%

Cc1c(CN2CCN(C(=O)C(C)O)CC2)sc2c(N3CCOCC3)nc(-c3cnc(N)nc3)nc12 (stereo not drawn)
active: Potency (HaCat) 2.31 µM | Potency (KB-3-1) 0.58 µM | Potency (NIH3T3) 1.3 µM

C=C(C(=O)O)C1CC2=C(C)CCCC2(C)C[C@@H]1O (stereo partly drawn)
inactive: max response (HaCat) 0.301% | outcome (KB-3-1) | max response (NIH3T3) 4.2%

C[C@@H]1CCC/C=C/[C@H]2CC(=O)C[C@@H]2[C@@H](O)/C=C/C(=O)O1
inactive: max response (HaCat) -12.2% | max response (KB-3-1) 8.18% | max response (NIH3T3) -2.1%

COC(=O)C1=CO[C@@H](O)C2C(CO)=CCC12 (stereo partly drawn)
inactive: max response (HaCat) -12% | max response (KB-3-1) -1.48% | max response (NIH3T3) -2.89%

C=C(C(=O)O)C1CCC2(C)CCC(O)C(=C)C2C1 (stereo not drawn)
inactive: max response (HaCat) -10.5% | outcome (KB-3-1) | max response (NIH3T3) -5.34%

C=C1CN(Cc2ccc(C(=O)Nc3ccccc3N)cc2)C(=O)c2ccccc21
active: Potency (HaCat) 5.8 µM | Potency (KB-3-1) 1.84 µM | Potency (NIH3T3) 3.66 µM

COc1ccc2cc(C(C)C(=O)Oc3ccc(C(N)=S)cc3)ccc2c1 (stereo not drawn)
inactive: max response (HaCat) 2.17% | max response (KB-3-1) 7.25% | max response (NIH3T3) 3.5%

C[C@@H]1O[C@@H](O[C@H]2[C@H](O)[C@@H](O[C@@H]3O[C@H](CO)[C@@H](O)[C@H](O[C@@H]4O[C@H](CO)[C@@H](O)[C@H](O)[C@H]4O)[C@H]3O)[C@H](O[C@H]3CC[C@@]4(C)C(=CC[C@@H]5C4CC[C@@]4(C)C5C[C@@H]5OC6(CC[C@@](C)(CO[C@@H]7O[C@H](CO)[C@@H](O)[C@H](O)[C@H]7O)O6)[C@@H](C)[C@@H]54)C3)O[C@@H]2CO)[C@H](O)[C@H](O)[C@H]1O (stereo partly drawn)
inactive: max response (HaCat) -19% | max response (KB-3-1) 4.11% | max response (NIH3T3) 3.35%

CC1(C=O)CC[C@]2(C(=O)O[C@@H]3O[C@H](CO)[C@@H](O)[C@H](O)[C@H]3O)CC[C@]3(C)C(=CCC4[C@@]5(C)C[C@H](O)[C@H](O[C@@H]6OC[C@@H](O)[C@H](O)[C@H]6O)[C@@](C)(CO)C5CC[C@]43C)C2C1 (stereo partly drawn)
inactive: max response (HaCat) -0.307% | outcome (KB-3-1) | max response (NIH3T3) -1.18%

CC1(C)CC[C@]2(C(=O)O[C@@H]3O[C@H](CO)[C@@H](O)[C@H](O)[C@H]3O)CC[C@]3(C)C(=CCC4[C@@]5(C)C[C@@H](O)[C@H](O)C(C)(C)C5CC[C@]43C)C2[C@@H]1O (stereo partly drawn)
inactive: max response (HaCat) 2.98% | outcome (KB-3-1) | max response (NIH3T3) -3.15%

CC(C)(O)/C=C/CC(C)(O)C1C(O)CC2(C)C3CCC4C(C)(C)C(=O)CCC4(C)C3CCC12C (stereo not drawn)
inactive: max response (HaCat) -10.7% | outcome (KB-3-1) | max response (NIH3T3) -0.144%

CC(=O)O[C@@H]1c2c(C)coc2C(=O)[C@@]23O[C@@H]2CC[C@H](C)[C@@]13C
inactive: max response (HaCat) -14.6% | max response (KB-3-1) 9.51% | max response (NIH3T3) 4.3%

COc1ccc(F)cc1-c1cc(NC(=O)[C@@H]2CCCNC2)ncc1Cl
active: Potency (HaCat) 1.16 µM | Potency (KB-3-1) 0.231 µM | Potency (NIH3T3) 1.03 µM

CC1(C)C=CN2C(=O)C3=CCCN3C(=O)[C@@H]2C[C@@]12Nc1ccccc1C2=O
inactive: max response (HaCat) -4.92% | outcome (KB-3-1) | max response (NIH3T3) -3.89%

C=C1C[C@]23C[C@H]1[C@@H](O)C[C@H]2[C@@]12C=C[C@H](O)[C@@](C)(C(=O)O1)[C@H]2[C@@H]3C(=O)O
inactive: max response (HaCat) -32.5% | max response (KB-3-1) -2.31% | max response (NIH3T3) 0.227%

C/C=C/C=C/C(=O)N1CC[C@]23c4ccccc4N[C@H]4N(C)c5cccc6c5[C@@]42CCN([C@H]6C2OC2(C)C)[C@H]13 (stereo partly drawn)
inactive: max response (HaCat) -7.02% | max response (KB-3-1) 9.01% | max response (NIH3T3) 3.9%

CC1=CC(=O)CC(C)(CO)C1(O)/C=C/C(C)O[C@@H]1O[C@H](CO)[C@@H](O)[C@H](O)[C@H]1O (stereo partly drawn)
inactive: max response (HaCat) 2.49% | max response (KB-3-1) -2.84% | max response (NIH3T3) -3.42%

C=C(C)C1CCC(C)C12CC(O)C1(C)OC1C2OC(=O)C(N)CCC(=O)O (stereo not drawn)
inactive: outcome (HaCat) | max response (KB-3-1) 1.24% | max response (NIH3T3) 4.47%

CO[C@H]1C[C@@H]2CC[C@@H](C)[C@@](O)(O2)C(=O)C(=O)N2CCCC[C@H]2C(=O)O[C@H]([C@H](C)C[C@@H]2CC[C@@H](OP(C)(C)=O)[C@H](OC)C2)CC(=O)[C@H](C)/C=C(\C)[C@@H](O)[C@@H](OC)C(=O)[C@H](C)C[C@H](C)/C=C/C=C/C=C/1C
inactive: max response (HaCat) -0.379% | max response (KB-3-1) 3.84% | max response (NIH3T3) -16.2%

C=C1CCC2C(C)(C(=O)O)CCCC2(C)C1CCC(C)CC(=O)O (stereo not drawn)
inactive: max response (HaCat) 3.35% | max response (KB-3-1) -0.708% | max response (NIH3T3) -9.77%
